In PubChem BioAssay (EPA / NIEHS) one finds outcome and AC50 data, which are given here for 19 molecules.

Where “and” joins values, the source holds several entries; their conditions need not be identical. Equal values may be shown once. Some structures have more than one record in an assay (separate samples or runs), and their calls can disagree. Calls of active or inactive are those of the source. How the source made its calls: active means hit-call score of the fitted dose curve at least 0.9, where 1 is the maximum; inactive means score below 0.9.

This assay is described as follows: CEETOX_H295R_OHPREG: CeeTox H295R High-throughput Steroidogenesis Assay for OH-Pregnenolone (OHPREG) (AID 2283434). The note with it: actives raise or lower the signal. In outline:
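Hormone levels in spent medium were measured by tandem mass spectrometry following liquid-liquid extraction. Cells (H295R) had been forskolin-stimulated (10 uM, 48 h) before a 48 h chemical exposure at 0.1% DMSO, with activity fitted in both directions against DMSO.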
In the case of `Cc1cccc(N)c1`, the call was inactive.
Regarding `ClC(Cl)=C(c1ccc(Cl)cc1)c1ccccc1Cl`, the result was inactive.
For the molecule `Nc1ccc2ccccc2c1`, the call was inactive.
In the case of `Nc1cc2c3c(c1)C(c1ccccc1)=N[C@@H](NC(=O)c1cccnc1)C(=O)N3CC2`, the AC50 (usually the concentration at which the activity in the assay is half-maximal) is 27.6 µM (active).
Regarding `Oc1ccc(I)cc1`, the outcome was inactive.
Turning to `c1ccc(OP(Oc2ccccc2)Oc2ccccc2)cc1`, the outcome was inactive.
On the same count and under the same terms, with `CCOP(=S)(NC(C)C)Oc1ccccc1C(=O)OC(C)C` (stereo not given) the entry was “inactive”.
With `CC(C)(C)c1ccc(O)cc1`, the result was inactive.
Take `COP(N)(=S)OC`: the molecule was classed as inactive.
Still for that read-out and setting: next, `CC(=O)c1ccc(-c2ccccc2)cc1`: “inactive”; `CCOP(=S)(OCC)SCn1nnc2ccccc2c1=O`: “inactive”; `CC(C)Nc1ccc(Nc2ccccc2)cc1`: “inactive”.
Regarding `Nc1ccc(Cl)cc1`, the call was inactive.
As to `CCCCOCCOP(=O)(OCCOCCCC)OCCOCCCC`, the molecule was called inactive.
The same measure, in the same setting: with `CCOP(=S)(Oc1ccc([N+](=O)[O-])cc1)c1ccccc1` (stereo not given) the entry was “inactive”.
`c1ccc2c(c1)Nc1ccccc1S2`: the AC50 was 6.86 µM (active) and 2.55 µM (active); the outcome was inactive.
As for `Nc1ccc([N+](=O)[O-])cc1Cl`, the result was inactive.
For `Cc1ccc(O)cc1C`, the result was inactive.
Same read-out and setting: with `N#Cc1c(-c2ccc(Cl)cc2)[nH]c(C(F)(F)F)c1Br` the entry was “inactive”.
